Source: the supplement of paper PMC11732987, “Enantioselective OTUD7B fragment discovery through chemoproteomics screening and high-throughput optimisation” (Communications Chemistry, 2025)

What was measured:
Test in all cases: log2 ratio of Biotin-Ahx-Ub-VS probe labelling (fragment/DMSO); higher = less target engagement (more negative = stronger competition), active = hit call of the paper (q ≤ 0.05, log2 ratio ≤ -1)
Settings in all cases: compound concentration: 200 uM; treatment time: 3 h
[1] = biological target: USP9X (UniProt Q93008)
Outline: (§1)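 HEK293T lysate in Tris/CHAPS/IGEPAL buffer with protease inhibitors (495 µg per sample) was given fragment at 200 µM or vehicle for 3 h, in triplicate. It then received Biotin-Ahx-Ub-VS at 0.5 µM final for 1 h. Labelled DUBs were NeutrAvidin-enriched, digested with LysC and trypsin, and run by diaPASEF LC-MS/MS. Values are average log2 fragment/vehicle ratios by unpaired t-test on global-median-normalised Spectronaut quantities of proteins with ≥2 unique peptides.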

[2] = biological target: UniProt O00487
Outline: as §1

[3] = biological target: UniProt O00507
Outline: as §1

[4] = biological target: UniProt P51784
Outline: as §1

[5] = biological target: T1, UniProt Q5T2D3
T1 sequence (whole entry): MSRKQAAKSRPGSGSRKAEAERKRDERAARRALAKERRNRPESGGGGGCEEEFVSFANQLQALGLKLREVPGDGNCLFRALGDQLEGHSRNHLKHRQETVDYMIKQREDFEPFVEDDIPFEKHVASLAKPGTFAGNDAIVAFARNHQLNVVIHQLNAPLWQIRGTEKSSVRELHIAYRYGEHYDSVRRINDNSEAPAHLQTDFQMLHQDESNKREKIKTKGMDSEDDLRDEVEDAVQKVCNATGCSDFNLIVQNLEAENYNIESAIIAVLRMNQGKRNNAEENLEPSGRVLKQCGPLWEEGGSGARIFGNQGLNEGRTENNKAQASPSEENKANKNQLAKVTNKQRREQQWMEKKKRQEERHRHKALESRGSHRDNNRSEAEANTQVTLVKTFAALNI
Outline: as §1

[6] = biological target: T2, UniProt Q8TE49
T2 sequence (whole entry): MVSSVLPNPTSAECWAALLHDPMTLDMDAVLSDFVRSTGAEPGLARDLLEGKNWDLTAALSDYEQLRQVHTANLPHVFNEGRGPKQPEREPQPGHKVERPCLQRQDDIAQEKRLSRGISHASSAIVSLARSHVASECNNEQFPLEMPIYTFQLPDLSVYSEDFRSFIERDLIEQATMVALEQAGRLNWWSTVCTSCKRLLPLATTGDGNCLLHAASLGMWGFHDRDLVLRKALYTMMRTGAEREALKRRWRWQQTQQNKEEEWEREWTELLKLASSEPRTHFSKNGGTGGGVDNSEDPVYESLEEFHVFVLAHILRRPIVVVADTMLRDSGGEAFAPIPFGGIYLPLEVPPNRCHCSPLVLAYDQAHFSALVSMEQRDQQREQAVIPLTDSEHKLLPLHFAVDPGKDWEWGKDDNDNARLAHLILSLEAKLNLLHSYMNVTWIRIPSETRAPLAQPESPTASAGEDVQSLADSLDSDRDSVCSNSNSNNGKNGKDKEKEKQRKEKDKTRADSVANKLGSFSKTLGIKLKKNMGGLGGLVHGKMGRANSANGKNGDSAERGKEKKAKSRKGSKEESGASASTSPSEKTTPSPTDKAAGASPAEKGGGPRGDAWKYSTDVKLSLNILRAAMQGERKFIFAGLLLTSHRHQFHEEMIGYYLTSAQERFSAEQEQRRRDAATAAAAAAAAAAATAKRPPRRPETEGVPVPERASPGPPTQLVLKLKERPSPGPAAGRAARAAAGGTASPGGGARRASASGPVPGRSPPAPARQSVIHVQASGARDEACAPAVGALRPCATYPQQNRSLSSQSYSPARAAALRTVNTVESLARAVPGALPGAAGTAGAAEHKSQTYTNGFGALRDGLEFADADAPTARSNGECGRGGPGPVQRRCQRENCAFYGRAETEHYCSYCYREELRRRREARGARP
Outline: as §1

[7] = biological target: T3, UniProt Q9P2H5
T3 sequence (whole entry): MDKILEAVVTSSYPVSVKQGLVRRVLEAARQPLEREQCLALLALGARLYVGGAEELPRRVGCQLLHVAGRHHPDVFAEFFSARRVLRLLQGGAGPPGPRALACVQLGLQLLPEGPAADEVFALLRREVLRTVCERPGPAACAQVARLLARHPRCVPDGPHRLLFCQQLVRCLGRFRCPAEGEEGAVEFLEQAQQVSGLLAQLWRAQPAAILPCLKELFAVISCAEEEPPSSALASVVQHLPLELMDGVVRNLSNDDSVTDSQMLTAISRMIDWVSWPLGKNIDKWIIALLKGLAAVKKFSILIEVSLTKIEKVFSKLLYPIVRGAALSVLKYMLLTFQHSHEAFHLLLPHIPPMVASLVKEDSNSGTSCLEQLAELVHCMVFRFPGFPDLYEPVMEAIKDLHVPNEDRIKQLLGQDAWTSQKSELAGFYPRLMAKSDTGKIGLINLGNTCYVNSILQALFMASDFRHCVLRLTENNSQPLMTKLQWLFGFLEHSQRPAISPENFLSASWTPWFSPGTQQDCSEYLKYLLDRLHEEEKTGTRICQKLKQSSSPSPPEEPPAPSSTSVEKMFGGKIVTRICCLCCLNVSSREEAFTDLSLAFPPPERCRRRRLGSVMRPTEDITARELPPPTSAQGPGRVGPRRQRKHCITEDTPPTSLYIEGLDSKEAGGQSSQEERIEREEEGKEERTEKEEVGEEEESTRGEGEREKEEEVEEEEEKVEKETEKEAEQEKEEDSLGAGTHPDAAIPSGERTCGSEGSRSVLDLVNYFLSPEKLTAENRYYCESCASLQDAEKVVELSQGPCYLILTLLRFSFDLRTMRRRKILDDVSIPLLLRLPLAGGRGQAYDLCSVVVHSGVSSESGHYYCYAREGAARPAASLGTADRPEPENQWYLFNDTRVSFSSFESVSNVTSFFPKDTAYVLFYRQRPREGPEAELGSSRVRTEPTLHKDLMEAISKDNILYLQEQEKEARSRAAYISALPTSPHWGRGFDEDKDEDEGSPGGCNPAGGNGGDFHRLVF
Outline: as §1

[8] = biological target: T4, UniProt Q9UGI0
T4 sequence (whole entry): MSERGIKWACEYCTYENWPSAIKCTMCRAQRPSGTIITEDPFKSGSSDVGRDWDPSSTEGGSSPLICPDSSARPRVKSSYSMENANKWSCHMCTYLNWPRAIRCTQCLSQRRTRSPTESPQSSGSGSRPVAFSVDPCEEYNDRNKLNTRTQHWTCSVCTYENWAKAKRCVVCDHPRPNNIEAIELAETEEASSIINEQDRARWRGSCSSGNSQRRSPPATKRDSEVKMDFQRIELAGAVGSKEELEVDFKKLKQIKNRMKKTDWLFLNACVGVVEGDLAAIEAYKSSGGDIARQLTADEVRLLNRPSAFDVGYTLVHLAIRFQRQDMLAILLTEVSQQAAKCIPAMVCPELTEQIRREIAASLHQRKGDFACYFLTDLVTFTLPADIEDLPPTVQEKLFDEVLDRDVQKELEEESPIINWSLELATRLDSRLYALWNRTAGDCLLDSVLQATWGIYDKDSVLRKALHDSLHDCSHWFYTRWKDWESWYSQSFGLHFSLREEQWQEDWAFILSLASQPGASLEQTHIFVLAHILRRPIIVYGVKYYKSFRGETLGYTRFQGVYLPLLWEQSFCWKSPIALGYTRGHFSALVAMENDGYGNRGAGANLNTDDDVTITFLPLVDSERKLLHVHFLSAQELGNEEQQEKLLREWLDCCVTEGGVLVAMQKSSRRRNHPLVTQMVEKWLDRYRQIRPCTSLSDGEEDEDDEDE
Outline: as §1

[9] = biological target: T5, YOD1 (UniProt Q5VVQ6)
T5 sequence (whole entry): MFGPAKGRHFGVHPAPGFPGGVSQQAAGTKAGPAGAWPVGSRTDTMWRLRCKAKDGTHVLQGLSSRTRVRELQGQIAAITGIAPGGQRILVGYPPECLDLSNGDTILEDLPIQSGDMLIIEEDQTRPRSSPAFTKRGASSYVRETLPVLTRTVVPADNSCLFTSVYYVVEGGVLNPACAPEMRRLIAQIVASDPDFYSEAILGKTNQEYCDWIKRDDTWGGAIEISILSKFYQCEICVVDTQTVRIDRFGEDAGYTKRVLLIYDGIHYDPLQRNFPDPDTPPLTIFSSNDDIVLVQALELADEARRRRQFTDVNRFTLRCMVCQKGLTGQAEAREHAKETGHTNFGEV
Outline: as §1

Measured: log2 ratio of Biotin-Ahx-Ub-VS probe labelling

UniProt O00507, sequence (O00507 whole entry): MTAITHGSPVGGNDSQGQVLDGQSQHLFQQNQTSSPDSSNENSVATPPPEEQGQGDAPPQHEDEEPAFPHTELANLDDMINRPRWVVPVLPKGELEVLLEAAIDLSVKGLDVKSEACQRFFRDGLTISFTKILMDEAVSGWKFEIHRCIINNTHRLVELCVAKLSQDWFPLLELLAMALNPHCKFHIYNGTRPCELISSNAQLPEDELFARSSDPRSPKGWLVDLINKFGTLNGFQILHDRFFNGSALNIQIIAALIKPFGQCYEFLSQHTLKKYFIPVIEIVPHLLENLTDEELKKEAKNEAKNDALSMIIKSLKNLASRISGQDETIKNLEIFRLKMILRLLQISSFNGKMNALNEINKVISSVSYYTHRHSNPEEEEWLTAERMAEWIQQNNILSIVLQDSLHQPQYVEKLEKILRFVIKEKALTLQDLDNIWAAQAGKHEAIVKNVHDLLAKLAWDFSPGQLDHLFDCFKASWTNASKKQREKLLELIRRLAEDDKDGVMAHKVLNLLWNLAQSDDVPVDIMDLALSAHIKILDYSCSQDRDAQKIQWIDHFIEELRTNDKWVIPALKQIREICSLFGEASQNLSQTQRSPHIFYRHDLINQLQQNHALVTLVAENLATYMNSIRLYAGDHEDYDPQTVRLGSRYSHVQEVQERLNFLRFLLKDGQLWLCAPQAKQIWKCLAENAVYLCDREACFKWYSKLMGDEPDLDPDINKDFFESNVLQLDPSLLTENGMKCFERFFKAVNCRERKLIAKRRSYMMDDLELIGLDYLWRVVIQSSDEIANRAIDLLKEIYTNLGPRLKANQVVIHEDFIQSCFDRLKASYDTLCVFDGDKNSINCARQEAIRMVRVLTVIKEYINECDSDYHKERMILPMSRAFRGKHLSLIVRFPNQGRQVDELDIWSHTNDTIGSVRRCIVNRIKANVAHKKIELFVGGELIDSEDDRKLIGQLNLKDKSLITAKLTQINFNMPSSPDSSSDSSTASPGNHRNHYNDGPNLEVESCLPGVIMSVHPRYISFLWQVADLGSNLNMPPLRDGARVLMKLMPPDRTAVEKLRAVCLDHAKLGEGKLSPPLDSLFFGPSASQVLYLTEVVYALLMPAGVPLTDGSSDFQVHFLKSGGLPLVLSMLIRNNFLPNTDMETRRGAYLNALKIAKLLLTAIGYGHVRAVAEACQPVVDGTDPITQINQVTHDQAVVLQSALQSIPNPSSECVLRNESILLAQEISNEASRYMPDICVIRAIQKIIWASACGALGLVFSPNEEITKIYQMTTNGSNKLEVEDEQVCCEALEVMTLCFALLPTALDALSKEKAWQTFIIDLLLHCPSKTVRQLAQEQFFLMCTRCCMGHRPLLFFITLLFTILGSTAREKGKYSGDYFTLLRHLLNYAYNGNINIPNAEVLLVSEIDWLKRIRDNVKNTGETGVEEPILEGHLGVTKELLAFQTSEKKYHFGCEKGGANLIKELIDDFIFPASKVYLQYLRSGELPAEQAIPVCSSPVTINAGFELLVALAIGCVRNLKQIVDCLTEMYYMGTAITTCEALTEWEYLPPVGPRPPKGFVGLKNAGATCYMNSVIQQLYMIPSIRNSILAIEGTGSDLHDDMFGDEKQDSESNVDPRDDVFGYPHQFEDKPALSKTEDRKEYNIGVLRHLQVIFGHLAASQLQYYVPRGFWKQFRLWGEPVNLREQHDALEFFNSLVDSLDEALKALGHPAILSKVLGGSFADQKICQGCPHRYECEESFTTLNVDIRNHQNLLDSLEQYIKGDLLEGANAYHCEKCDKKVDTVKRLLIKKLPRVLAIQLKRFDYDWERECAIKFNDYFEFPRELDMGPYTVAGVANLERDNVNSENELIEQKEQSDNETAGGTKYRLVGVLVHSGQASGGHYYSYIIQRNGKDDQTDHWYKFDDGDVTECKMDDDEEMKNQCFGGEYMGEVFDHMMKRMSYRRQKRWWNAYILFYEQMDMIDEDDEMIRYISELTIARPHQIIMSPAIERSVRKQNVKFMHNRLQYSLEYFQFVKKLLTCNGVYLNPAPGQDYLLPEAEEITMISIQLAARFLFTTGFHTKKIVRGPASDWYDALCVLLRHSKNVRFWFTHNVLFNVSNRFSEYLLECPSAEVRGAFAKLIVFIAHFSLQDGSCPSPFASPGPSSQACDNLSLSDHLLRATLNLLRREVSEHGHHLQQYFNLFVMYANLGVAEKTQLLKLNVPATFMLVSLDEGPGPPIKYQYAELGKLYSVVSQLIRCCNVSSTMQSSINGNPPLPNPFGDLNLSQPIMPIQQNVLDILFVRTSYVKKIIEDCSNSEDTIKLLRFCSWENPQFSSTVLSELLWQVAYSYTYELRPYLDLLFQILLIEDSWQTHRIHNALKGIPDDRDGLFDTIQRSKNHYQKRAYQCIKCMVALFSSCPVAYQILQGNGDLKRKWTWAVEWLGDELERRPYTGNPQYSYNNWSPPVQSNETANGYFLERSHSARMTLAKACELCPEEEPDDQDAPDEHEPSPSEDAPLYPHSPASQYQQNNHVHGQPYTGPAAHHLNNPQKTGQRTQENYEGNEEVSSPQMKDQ
UniProt O00487, sequence (O00487 whole entry): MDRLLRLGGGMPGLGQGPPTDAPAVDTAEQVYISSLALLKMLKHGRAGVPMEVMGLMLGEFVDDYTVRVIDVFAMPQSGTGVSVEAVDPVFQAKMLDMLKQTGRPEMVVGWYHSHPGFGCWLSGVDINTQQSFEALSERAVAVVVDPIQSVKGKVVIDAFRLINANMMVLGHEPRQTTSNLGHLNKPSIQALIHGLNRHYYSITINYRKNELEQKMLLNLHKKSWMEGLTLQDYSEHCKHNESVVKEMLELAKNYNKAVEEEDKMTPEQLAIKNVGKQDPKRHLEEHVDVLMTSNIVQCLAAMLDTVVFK
UniProt P51784, sequence (P51784 whole entry): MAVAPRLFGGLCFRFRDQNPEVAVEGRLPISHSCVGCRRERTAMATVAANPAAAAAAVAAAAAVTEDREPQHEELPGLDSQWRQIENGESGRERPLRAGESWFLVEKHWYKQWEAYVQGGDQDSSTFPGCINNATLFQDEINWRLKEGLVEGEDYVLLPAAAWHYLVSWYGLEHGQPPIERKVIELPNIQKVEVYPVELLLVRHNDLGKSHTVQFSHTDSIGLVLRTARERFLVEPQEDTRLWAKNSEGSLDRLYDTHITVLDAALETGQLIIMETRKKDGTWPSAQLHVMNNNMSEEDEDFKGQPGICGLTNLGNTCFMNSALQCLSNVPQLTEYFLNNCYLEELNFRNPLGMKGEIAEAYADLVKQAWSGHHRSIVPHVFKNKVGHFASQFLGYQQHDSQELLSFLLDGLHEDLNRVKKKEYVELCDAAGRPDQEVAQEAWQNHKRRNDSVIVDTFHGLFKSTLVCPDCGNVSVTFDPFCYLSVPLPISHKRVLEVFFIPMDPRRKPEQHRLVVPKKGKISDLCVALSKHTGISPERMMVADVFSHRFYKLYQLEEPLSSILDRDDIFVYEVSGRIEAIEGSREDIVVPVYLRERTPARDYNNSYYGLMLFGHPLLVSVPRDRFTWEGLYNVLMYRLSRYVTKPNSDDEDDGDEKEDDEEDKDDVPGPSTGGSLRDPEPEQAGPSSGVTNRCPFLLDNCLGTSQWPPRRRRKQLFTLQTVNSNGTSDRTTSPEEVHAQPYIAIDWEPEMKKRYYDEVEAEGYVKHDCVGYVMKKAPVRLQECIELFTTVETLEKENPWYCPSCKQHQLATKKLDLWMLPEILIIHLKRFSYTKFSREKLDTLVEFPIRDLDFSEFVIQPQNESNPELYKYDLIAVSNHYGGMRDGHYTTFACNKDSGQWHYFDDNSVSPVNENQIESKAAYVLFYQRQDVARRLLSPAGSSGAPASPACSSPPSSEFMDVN

O=C(CCl)Nc1ccc(N2CCCC2=O)cc1
inactive: [1] 0.00968 | [2] -0.0936 | [3] -0.208 | [4] 0.297 | [5] 0.165 | [6] 0.0701 | [7] 0.00543 | [8] -0.752 | [9] 0.137
